According to PubChem BioAssay (Tox21):
Where “and” joins values, the source holds several entries; their conditions need not be identical. Equal entries are not always repeated. Unmarked numbers belong to inactive results. Records with an inconclusive call do not appear. Where a call stands in place of a potency, no number is given. Calls of active or inactive are those of the source. Unless noted, the call rests on the fitted dose curve; in most records, active means well fitted curve in the direction sought with a large enough effect in the repeat runs; inconclusive means weak or mixed curves; inactive means no such curve, though single readings can be large; an effect the other way counts as inactive or inconclusive.

What was measured:
[1] = target: Estrogen receptor (Homo sapiens) (UniProt P03372); experiment: qHTS assay to identify small molecule antagonists of the estrogen receptor alpha (ER-alpha) signaling pathway using the BG1 cell line in the presence of 0.1 nM 17-beta-estradiol (AID 1259244); further: nearly all actives have a fitted effect of over 50% in size
In short: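 VM7Luc4E2 cells (endogenous full-length ER-alpha, stable 4xERE-luciferase) were grown 5 days in phenol red-free medium with charcoal-stripped FBS, then exposed 22 h at 37C to compounds plus 0.1 nM (final) 17beta-estradiol; ONE-Glo luminescence read-out.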

[2] = qHTS assay to identify small molecule HDAC inhibitors (AID 1259364); further: top concentration of the series differs between compounds; nearly all actives have a fitted effect of over 45% in size
In short: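 Wild-type HCT-116 cells were plated overnight, exposed to compounds for 2 h at 37 °C, then given HDAC-Glo class I/II luminogenic reagent for 30 min at room temperature before luminescence was read.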

[3] = qHTS assay to identify small molecule HDAC inhibitors - cell viability counter screen (AID 1259365); further: series mostly up to about 92 µM; nearly all actives have a fitted effect of over 50% in size
In short: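 Viability readout: CellTiter-Glo luminescence. Wild-type HCT-116 cells, 2hr compound treatment following overnight attachment at 37 C.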

[4] = qHTS assay to identify small molecule agonists of the sonic hedgehog signaling (Shh) pathway - cell viability counter screen (AID 1259366); further: nearly all actives have a fitted effect of over 50% in size; further: potency means the concentration at half of the fitted maximal effect
In short: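 Viability measured fluorometrically (CellTiter-Fluor, 1hr, 37C) in 3T3 Gli1-Luc reporter cells after 23hr compound exposure within a 24hr incubation at 37C/5% CO2.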

[5] = qHTS assay to identify small molecule antagonists of the sonic hedgehog signaling (Shh) pathway - cell viability counter screen (AID 1259367); further: nearly all actives have a fitted effect of over 55% in size; further: potency means the concentration at half of the fitted maximal effect
In short: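 NIH/3T3-derived Gli1-Luc reporter cells (2,000 per well) rested 4 hr at 37 C, then received DMSO compounds plus conditioned medium. After 23 hr of treatment, CellTiter-Fluor was added for 1 hr at 37C and fluorescence read.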

[6] = qHTS assay to identify small molecule agonists of the sonic hedgehog signaling (Shh) pathway (AID 1259368; calls by dose curve; further: series mostly up to about 92 µM; nearly all actives have a fitted effect of over 15% in size)
In short: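 NIH/3T3-derived 3T3Gli1-Luc cells carrying a stably integrated Gli1 response element–firefly luciferase reporter were plated, left 4 hr at 37 C, then given compounds in DMSO for 24 hr. Luminescence was read 30 min after adding luciferase reagent.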

[7] = qHTS assay to identify small molecule agonists of the androgen receptor (AR) signaling pathway in the presence of an antagonist - cell viability counter screen (AID 1259379); further: series mostly up to about 92 µM; nearly all actives have a fitted effect of over 25% in size
In short: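 MDA-kb2 human breast carcinoma cells (stable MMTV-luciferase, AR/GR responsive) were seeded 3,000 cells/well, pre-incubated 5 hr at 37C without CO2, then given 3.0uM nilutamide and compounds at 15 concentrations for 16 hr. Viability was read by CellTiter-Fluor fluorescence.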

[8] = target: Estrogen receptor (Homo sapiens) (UniProt P03372); experiment: qHTS assay to identify small molecule agonists of the estrogen receptor alpha (ER-alpha) signaling pathway in the presence of an antagonist (AID 1259383; calls by dose curve; further: top concentration of the series differs between compounds; nearly all actives have a fitted effect of over 15% in size)
In short: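 VM7Luc4E2 cells (endogenous full-length ER-alpha, 4×ERE-luciferase) were precultured 5 days in phenol red-free medium with 10% charcoal-stripped FBS, given 10.0nM ICI-182,780 (final), then treated with compounds at 15 concentrations for 22hr at 37C; luminescence read with ONE-Glo.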

[9] = qHTS assay to identify small molecule agonists of the estrogen receptor alpha (ER-alpha) signaling pathway in the presence of an antagonist - cell viability counter screen (AID 1259386); further: series mostly up to about 92 µM; nearly all actives have a fitted effect of over 30% in size
In short: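 VM7Luc4E2 cells (endogenous full-length ER-alpha, 4×ERE-luciferase) were held 5 days in phenol red-free medium with 10% charcoal-stripped FBS, plated, then given 10.0nM ICI-182,780 and compounds at 15 concentrations for 22hr at 37C; viability read by CellTiter-Fluor fluorescence.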

[10] = target: Progesterone receptor (Homo sapiens) (UniProt P06401); experiment: qHTS assay to identify small molecule agonists of the progesterone receptor (PR) signaling pathway (AID 1346784; calls by dose curve; further: nearly all actives have a fitted effect of over 30% in size)
In short: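 Agonist mode, quantitative HTS format in a HEK 293T line expressing a UAS-controlled beta-lactamase reporter; 16 hr compound exposure at 37C in 2% charcoal-stripped FBS, then LiveBLAzer B/G FRET fluorescence.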

[11] = qHTS assay to identify small molecule phospholipidosis (PLD) inducers (AID 1259344; active means well fitted curve in the direction sought with a large enough effect; an effect the other way counts as inactive or inconclusive; further: potency means the concentration at half of the fitted maximal effect)
In short: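 HepG2 cells on collagen I, attached 4 h at 37 C, were co-treated with compound and LipidTOX Red dye for 24 h at 37 C, then fixed with paraformaldehyde plus Hoechst 33342 and imaged by high-content microscopy for phospholipid accumulation.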

[12] = qHTS assay to identify small molecule antagonists of the sonic hedgehog signaling (Shh) pathway (AID 1259369; calls by dose curve; further: nearly all actives have a fitted effect of over 45% in size; further: potency means the concentration at half of the fitted maximal effect)
In short: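 NIH/3T3-derived 3T3Gli1-Luc cells with stably integrated Gli1-Luc reporter were preincubated 4hr at 37 C, then given compounds in DMSO plus Shh conditioned medium and incubated 24hr. Firefly luciferase luminescence read after 30min reagent at room temperature.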

[13] = qHTS assay to identify small molecule agonists of the estrogen receptor beta (ER-beta) signaling pathway - cell viability counter screen (AID 1259380); further: nearly all actives have a fitted effect of over 30% in size; further: potency means the concentration at half of the fitted maximal effect
In short: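 ER-beta-UAS-bla HEK293T cells in medium with 2% charcoal-stripped FBS were preincubated 6 hr at 37C, dosed with compound in DMSO for 16 hr, then after the bla read, CellTiter-Glo was added for 30 min at room temperature; luminescence recorded.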

[14] = target: Estrogen receptor beta (Homo sapiens) (UniProt Q92731); experiment: qHTS assay to identify small molecule antagonists of the estrogen receptor beta (ER-beta) signaling pathway (AID 1259378; active means well fitted inhibition curve with a large enough effect in the signal ratio in the repeat runs, not every such curve was filed as active; the % refers to the signal ratio; further: potency means the concentration at half of the fitted maximal effect)
In short: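 ER-beta-UAS-bla HEK293T (GripTite) cells in 2% charcoal-stripped FBS medium were preincubated 6 hr at 37C, dosed with compound, then stimulated with 1 nM E2 (final) for 16 hr; beta-lactamase reporter read by B/G FRET fluorescence after 2 hr substrate loading.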

[15] = qHTS assay to identify small molecule antagonists of the estrogen receptor beta (ER-beta) signaling pathway - cell viability counter screen (AID 1259382); further: potency means the concentration at half of the fitted maximal effect; nearly all actives have a fitted effect of over 55% in size
In short: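 ER-beta-UAS-bla HEK293T cells (2,000/well, 2% charcoal-stripped FBS) were pre-incubated 6 hr at 37C, then given compound plus 1nM final 17-beta-estradiol for 16 hr. Viability was read in the same wells by CellTiter-Glo luminescence after 30 min at room temperature.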

[16] = qHTS assay to identify small molecule agonists or antagonists of the thyroid stimulating hormone receptor (TSHR) signaling pathway - wild type cell line counter screen (AID 1259384; calls by dose curve)
In short: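 Wild-type HEK293 cells were plated 18 h at 37 C/5% CO2, pin-dosed with compound plus Ro20-1724 medium, held 30 min at room temperature, then given cAMP-d2 and anti-cAMP-cryptate; fluorescence was read after 1 h. Fifteen concentrations, triplicate.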

[17] = target: Progesterone receptor (Homo sapiens) (UniProt P06401); experiment: qHTS assay to identify small molecule antagonists of the progesterone receptor (PR) signaling pathway (AID 1346795; active means well fitted inhibition curve with a large enough effect in the signal ratio in the repeat runs, not every such curve was filed as active; the % refers to the signal ratio; further: potency means the concentration at half of the fitted maximal effect)
In short: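 HEK293T PR-UAS-bla reporter cells in charcoal-stripped serum (2%) received compound after a 6 hr settling period, followed by R5020 agonist at 1 nM final; 16 hr incubation preceded the FRET substrate step and fluorescence measurement.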

[18] = target: Androgen receptor (Homo sapiens) (UniProt P10275); experiment: qHTS assay to identify small molecule agonists of the androgen receptor (AR) signaling pathway in the presence of an antagonist (AID 1259381; calls by dose curve; further: nearly all actives have a fitted effect of over 15% in size; further: potency means the concentration at half of the fitted maximal effect)
In short: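 MDA-kb2 human breast carcinoma cells carrying an MMTV-luciferase reporter (AR- and GR-responsive) were treated with compounds at 15 concentrations plus 3.0uM final nilutamide for 16hr at 37C without CO2; luminescence was read after ONE-Glo addition.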

[19] = target: Estrogen receptor beta (Homo sapiens) (UniProt Q92731); experiment: qHTS assay to identify small molecule agonists of the estrogen receptor beta (ER-beta) signaling pathway (AID 1259377; active means well fitted activation curve with a large enough effect in the signal ratio in the repeat runs, not every such curve was filed as active; the % refers to the signal ratio)
In short: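 A UAS-controlled beta-lactamase reporter in ER-beta-UAS-bla HEK293T cells reports receptor activation. Compounds act for 16 hr at 37C in 2% charcoal-stripped serum, and a FRET substrate is read by fluorescence after 2 hours.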

[20] = target: Thyrotropin receptor (Homo sapiens) (UniProt P16473); experiment: qHTS assay to identify small molecule antagonists of the thyroid stimulating hormone receptor (TSHR) signaling pathway (AID 1259385; calls by dose curve; further: nearly all actives have a fitted effect of over 20% in size)
In short: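 TSHR-HEK293 cells were plated and held 18 h at 37C/5% CO2, then given compound plus Ro20-1724 and stimulated with TSH at 1.5 ng/mL final. After 30 min at room temperature, cAMP was detected with cAMP-d2/anti-cAMP-cryptate (1 h) by fluorescence.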

Sequence of Estrogen receptor beta (Homo sapiens) (Q92731 whole entry, looked up): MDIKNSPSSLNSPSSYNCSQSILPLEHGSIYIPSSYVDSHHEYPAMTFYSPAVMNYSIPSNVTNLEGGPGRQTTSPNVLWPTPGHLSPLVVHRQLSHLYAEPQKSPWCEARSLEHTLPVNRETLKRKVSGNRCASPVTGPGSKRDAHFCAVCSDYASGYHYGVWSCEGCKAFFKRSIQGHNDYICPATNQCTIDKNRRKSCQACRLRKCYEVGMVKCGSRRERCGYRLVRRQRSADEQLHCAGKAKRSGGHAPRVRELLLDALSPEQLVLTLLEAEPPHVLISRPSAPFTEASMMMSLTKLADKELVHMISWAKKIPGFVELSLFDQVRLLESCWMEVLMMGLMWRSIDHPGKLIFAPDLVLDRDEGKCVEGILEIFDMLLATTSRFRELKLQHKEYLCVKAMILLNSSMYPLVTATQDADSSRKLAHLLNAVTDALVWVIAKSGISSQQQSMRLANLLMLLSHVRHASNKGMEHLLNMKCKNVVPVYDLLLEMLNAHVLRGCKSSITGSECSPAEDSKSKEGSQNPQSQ
Sequence of Estrogen receptor (Homo sapiens) (P03372 whole entry, looked up): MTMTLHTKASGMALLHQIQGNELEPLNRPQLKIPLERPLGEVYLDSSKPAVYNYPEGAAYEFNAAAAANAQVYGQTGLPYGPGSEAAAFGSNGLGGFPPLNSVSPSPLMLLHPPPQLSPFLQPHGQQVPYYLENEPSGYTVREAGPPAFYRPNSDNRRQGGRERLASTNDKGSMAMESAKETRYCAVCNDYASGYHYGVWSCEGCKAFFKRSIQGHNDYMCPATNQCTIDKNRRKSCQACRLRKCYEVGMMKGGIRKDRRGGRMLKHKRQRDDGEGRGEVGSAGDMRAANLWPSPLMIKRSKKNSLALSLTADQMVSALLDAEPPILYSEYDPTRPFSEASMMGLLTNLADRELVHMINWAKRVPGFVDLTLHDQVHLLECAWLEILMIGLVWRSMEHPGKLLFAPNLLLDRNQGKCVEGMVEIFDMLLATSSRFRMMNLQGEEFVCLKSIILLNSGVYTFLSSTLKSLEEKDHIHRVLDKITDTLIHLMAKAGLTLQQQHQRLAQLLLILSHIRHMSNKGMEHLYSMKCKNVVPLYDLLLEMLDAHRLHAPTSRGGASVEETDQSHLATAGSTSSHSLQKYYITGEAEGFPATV
Sequence of Progesterone receptor (Homo sapiens) (P06401 whole entry, looked up): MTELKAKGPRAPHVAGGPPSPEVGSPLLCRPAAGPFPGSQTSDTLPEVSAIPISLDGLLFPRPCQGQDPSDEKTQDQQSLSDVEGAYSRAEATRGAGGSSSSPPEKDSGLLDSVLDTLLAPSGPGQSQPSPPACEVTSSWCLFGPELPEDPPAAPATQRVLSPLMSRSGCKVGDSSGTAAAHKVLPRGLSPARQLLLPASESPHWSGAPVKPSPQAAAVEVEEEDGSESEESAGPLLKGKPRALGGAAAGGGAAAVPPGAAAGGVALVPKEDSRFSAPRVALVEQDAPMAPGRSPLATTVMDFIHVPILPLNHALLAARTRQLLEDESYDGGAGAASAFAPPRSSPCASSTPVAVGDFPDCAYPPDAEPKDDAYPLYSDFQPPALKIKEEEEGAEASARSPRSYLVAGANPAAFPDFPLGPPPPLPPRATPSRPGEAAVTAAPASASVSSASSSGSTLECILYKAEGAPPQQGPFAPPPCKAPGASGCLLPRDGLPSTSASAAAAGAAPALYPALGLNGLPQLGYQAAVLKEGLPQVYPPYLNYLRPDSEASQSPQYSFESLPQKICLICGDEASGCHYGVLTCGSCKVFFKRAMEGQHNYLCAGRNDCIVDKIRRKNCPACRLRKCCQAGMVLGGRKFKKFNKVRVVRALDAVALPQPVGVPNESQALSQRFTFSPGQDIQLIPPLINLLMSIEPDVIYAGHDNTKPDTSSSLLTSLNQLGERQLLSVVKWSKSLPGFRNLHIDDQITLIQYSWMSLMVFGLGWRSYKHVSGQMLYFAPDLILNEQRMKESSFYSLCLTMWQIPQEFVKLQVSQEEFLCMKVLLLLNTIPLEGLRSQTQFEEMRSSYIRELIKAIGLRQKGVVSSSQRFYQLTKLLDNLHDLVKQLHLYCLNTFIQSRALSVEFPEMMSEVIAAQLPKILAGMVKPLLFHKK
Sequence of Androgen receptor (Homo sapiens) (P10275 whole entry, looked up): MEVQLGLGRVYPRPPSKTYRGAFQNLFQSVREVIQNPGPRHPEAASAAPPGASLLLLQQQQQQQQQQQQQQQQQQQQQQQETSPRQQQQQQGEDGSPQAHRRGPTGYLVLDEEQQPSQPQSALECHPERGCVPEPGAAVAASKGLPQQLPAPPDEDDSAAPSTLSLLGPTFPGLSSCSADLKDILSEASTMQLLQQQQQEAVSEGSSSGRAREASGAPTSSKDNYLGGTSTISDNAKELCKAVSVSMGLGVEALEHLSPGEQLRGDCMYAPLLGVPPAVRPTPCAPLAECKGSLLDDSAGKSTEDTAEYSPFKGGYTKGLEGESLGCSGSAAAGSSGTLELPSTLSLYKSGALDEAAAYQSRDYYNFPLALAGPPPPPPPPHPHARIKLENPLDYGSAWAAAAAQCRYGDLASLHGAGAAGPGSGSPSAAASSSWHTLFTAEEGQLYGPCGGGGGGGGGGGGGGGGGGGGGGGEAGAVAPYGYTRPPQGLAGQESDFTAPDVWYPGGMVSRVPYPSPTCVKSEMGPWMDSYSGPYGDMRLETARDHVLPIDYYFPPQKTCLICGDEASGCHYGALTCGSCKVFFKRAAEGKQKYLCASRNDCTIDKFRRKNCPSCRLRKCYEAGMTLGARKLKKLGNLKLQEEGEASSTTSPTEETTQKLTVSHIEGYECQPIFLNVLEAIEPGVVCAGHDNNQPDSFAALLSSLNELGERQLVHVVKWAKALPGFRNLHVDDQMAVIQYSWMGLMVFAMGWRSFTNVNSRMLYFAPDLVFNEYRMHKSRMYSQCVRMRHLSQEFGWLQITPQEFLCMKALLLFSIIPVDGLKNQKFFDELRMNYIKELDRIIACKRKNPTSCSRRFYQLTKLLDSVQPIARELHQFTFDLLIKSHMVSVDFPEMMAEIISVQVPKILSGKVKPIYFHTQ
Sequence of Thyrotropin receptor (Homo sapiens) (P16473 whole entry, looked up): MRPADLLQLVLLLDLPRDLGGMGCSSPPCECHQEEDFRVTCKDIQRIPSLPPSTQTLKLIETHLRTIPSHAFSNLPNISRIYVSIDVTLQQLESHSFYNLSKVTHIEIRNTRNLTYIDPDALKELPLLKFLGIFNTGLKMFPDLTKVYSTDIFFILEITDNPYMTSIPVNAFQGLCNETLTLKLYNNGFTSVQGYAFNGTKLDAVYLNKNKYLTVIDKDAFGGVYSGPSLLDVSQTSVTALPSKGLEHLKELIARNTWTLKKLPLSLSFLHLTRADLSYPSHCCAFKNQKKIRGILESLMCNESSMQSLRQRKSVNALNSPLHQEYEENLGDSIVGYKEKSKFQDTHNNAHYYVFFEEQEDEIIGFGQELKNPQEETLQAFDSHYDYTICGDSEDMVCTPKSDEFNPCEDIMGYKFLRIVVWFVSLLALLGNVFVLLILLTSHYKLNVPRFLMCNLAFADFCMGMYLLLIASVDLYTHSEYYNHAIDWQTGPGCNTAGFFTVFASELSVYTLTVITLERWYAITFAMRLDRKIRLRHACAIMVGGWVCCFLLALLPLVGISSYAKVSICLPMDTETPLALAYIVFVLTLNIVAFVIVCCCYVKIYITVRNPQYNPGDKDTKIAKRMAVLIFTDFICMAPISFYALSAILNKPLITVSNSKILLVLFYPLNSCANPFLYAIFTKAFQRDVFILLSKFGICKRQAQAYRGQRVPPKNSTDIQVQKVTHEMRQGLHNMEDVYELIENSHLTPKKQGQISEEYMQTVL

| Compound | Potency [1] | Potency [2] | Potency [3] | Potency [4] | Potency [5] | Potency [6] | Potency [7] | Potency [8] | Potency [9] | outcome [10] | Potency [11] | Potency [12] | Potency [13] | Potency [14] | Potency [15] | outcome [16] | Potency [17] | Potency [18] | Potency [19] | Potency [20] |
| --- | --- | --- | --- | --- | --- | --- | --- | --- | --- | --- | --- | --- | --- | --- | --- | --- | --- | --- | --- | --- |
| O=C(c1ccccc1)c1cc(Cl)ccc1O | inactive | inactive | inactive | inactive | inactive | inactive | inactive | inactive | inactive | inactive |  |  |  |  |  |  |  |  |  |  |
| O=C(O)CCn1c2c(c3ccccc31)C[C@H](NS(=O)(=O)c1ccc(F)cc1)CC2 |  | inactive | inactive | inactive | inactive | inactive | inactive |  | inactive |  | inactive | inactive | inactive |  |  |  |  |  |  |  |
| Clc1ccc(C(Cn2ccnc2)OCc2ccsc2Cl)c(Cl)c1 (stereo not drawn) |  | inactive | inactive |  |  | inactive |  | inactive | inactive | inactive | inactive | 11.9 µM (active) | 23.7 µM (active) | 10.6 µM (active) | 29.8 µM (active) | inactive | 3.35 µM (active) |  |  |  |
| CC(O)C#CC(C)O (stereo not drawn) | inactive |  |  | 53.9 µM (active) | 60.5 µM (active) | inactive | inactive | inactive | inactive |  |  | 24.1 µM (active) |  |  |  | inactive | inactive |  |  |  |
| Cc1ccc(N)cc1O |  |  | inactive | inactive | inactive | inactive |  | inactive |  |  | inactive |  |  |  |  | inactive |  | inactive |  |  |
| C[C@H]1O[C@@H](O[C@H]2[C@@H](O)C[C@H](O[C@H]3[C@@H](O)C[C@H](O[C@H]4CC[C@@]5(C)[C@H](CC[C@@H]6[C@@H]5C[C@@H](O)[C@]5(C)[C@@H](C7=CC(=O)OC7)CC[C@]65O)C4)O[C@@H]3C)O[C@@H]2C)C[C@H](O)[C@@H]1O |  | inactive | inactive | inactive | inactive | inactive | inactive |  | inactive | inactive | 11.2 µM (active) |  | 86.4 nM (active) and 95.8 nM (active) |  | 61.2 nM (active) and 76.1 nM (active) |  |  | 0.172 µM (active) |  |  |
| S=P(N1CC1)(N1CC1)N1CC1 |  | inactive | inactive |  | 57.4 µM (active) | inactive | inactive | inactive | inactive | inactive | inactive | 22.9 µM (active) | inactive |  |  | inactive |  |  |  |  |
| COc1cc(C(=O)NS(=O)(=O)c2ccccc2C)ccc1Cc1cn(C)c2ccc(NC(=O)OC3CCCC3)cc12 |  | inactive | inactive | inactive | inactive | inactive | inactive | inactive | inactive | inactive | inactive |  | 13.3 µM (active) | 13.3 µM (active) |  | inactive |  |  | inactive | inactive |
| CCN(CC)CCNc1ccc(CO)c2sc3ccccc3c(=O)c12 |  | inactive | inactive |  |  | inactive |  | inactive |  |  | inactive | 13.3 µM (active) | 10.6 µM (active) |  | 11.9 µM (active) |  |  |  |  |  |
